From the antibiotic and cytotoxicity screens of Wong et al. (2023) come the findings set out here.

Out of some 39,000 compounds screened, about 3,300 (8.5%) were called active. The sample as a whole holds a higher share of actives than the screen did.

In the experiment the test system is HepG2. In words: cytotoxicity call (relative viability < 0.9). The following applies: 10 µM.
Consider `COc1ccc(S(=O)(=O)N(C)C[C@@H]2OCCCC[C@@H](C)Oc3ccc(NC(=O)c4ccccc4)cc3C(=O)N([C@H](C)CO)C[C@@H]2C)cc1`, for which the cytotoxicity call is “inactive”. With `C[C@@H]1CN([C@@H](C)CO)C(=O)c2cc(NC(=O)Nc3ccccc3)ccc2O[C@@H](C)CCCCO[C@@H]1CN(C)C(=O)NC1CCCCC1`, the cytotoxicity call was “inactive”. To `C=CC[C@H](CC(=O)NCCO)C(=O)NC[C@H](OC(=O)[C@@H](CC=C)CC(=O)OC(C)(C)C)c1ccccc1` belongs “inactive”; to `Cc1ccc(S(=O)(=O)N(C)C[C@H]2Oc3c(NC(=O)Nc4cccc5ccccc45)cccc3C(=O)N([C@@H](C)CO)C[C@H]2C)cc1`, “inactive”. Take `COc1ccc(S(=O)(=O)Nc2ccc3c(c2)C(=O)N([C@H](C)CO)C[C@H](C)[C@@H](CN(C)C(=O)c2ccccc2)OCCCC[C@@H](C)O3)cc1`: the cytotoxicity call is “inactive”.

For `CO[C@H](CN(C)S(=O)(=O)c1ccc(F)cc1)[C@H](C)CN([C@@H](C)CO)S(=O)(=O)c1cccc(Cl)c1`, the cytotoxicity call is “inactive”. Take `COc1ccc(C#Cc2ccc3c(c2)O[C@@H](CN(C)C(=O)c2ccccn2)[C@H](C)CN([C@@H](C)CO)S3(=O)=O)cc1`: the cytotoxicity call is “inactive”. Take `O=C(CCCCCC(=O)Nc1ccccc1O)N/N=C/[C@H](O)[C@@H](O)[C@@H](O)[C@H](O)C(=O)O`: the cytotoxicity call is “inactive”.

With `C[C@@H]1CN([C@@H](C)CO)C(=O)c2cc(NC(=O)Cc3cn(C)c4ccccc34)ccc2O[C@H]1CN(C)Cc1ccc(Oc2ccccc2)cc1`, the cytotoxicity call is “inactive”. Take `COc1ccccc1C#Cc1cnc2c(c1)C(=O)N([C@@H](C)CO)C[C@H](C)[C@@H](CN(C)C(=O)CN(C)C)O2`: the cytotoxicity call was “inactive”. For `Cn1nccc1NC(=O)/C=C/C(=O)O`, the cytotoxicity call was “inactive”.

Consider `Cc1ccc(S(=O)(=O)Nc2ccc3c(c2)C(=O)N([C@@H](C)CO)C[C@@H](C)[C@H](CN(C)CC2CCCCC2)OCCCC[C@@H](C)O3)cc1`, for which the cytotoxicity call is “inactive”. To `CCCC#Cc1ccc2c(c1)O[C@H](CN(C)S(=O)(=O)c1cccc(F)c1)[C@@H](C)CN([C@H](C)CO)S2(=O)=O` belongs “inactive”. With `O=C(C[C@@H]1C[C@H]2c3cc(NC(=O)Nc4ccccc4)ccc3O[C@H]2[C@H](CO)O1)NCCN1CCCCC1`, the cytotoxicity call is “inactive”. As for `C[C@H]1CN([C@@H](C)CO)C(=O)c2cc(NC(=O)Cc3cn(C)c4ccccc34)ccc2O[C@@H]1CN(C)C(=O)Nc1cccc2ccccc12`, the cytotoxicity call is “inactive”.

For the compound `COc1ccc(-c2cc(=O)c3c(O)cc(O)cc3o2)cc1`, the cytotoxicity call is “active”. To `C[C@@H]1CN([C@H](C)CO)C(=O)Cc2cc(NC(=O)Cc3cn(C)c4ccccc34)ccc2O[C@@H]1CN(C)Cc1ccc(Cl)c(Cl)c1` belongs “active”; to `COc1cc(CN)cc(OC)c1OC`, “inactive”. Under `Nc1nccs1` stands “inactive”.
